Laboratory results taken from ChEMBL document CHEMBL1157539, “Thousands of chemical starting points for antimalarial lead identification” (Nature, 2010).

The molecules below were run on HepG2 (assay: GSK_TCMDC: Percent inhibition of human HepG2 cell line. Test compounds present at 10uM.).
Type: functional

Going from `Clc1ccc2c(Cl)c(CNCCCNc3nc4ccccc4[nH]3)[nH]c2c1` to `Cl.c1ccc2ncc(CNCCCCCCCCNCc3cnc4ccccc4c3)cc2c1`, the Inhibition falls from 38% to 8%.

Compared with `COc1cc2c(c(OC)c1[N+](=O)[O-])C=CC1(O2)N(C)c2ccc([N+](=O)[O-])cc2C1(C)C` (stereo not drawn), `Br.CC1(C)NC(N)=NC(=N)N1OCCCOc1ccc([N+](=O)[O-])cc1` is higher in Inhibition: 0% for the first, 68% for the second.

First: COc1c(CN2CCOCC2)cccc1-c1cc2c(-c3ccc(C(=O)O)c(C(C)C)c3)ccnc2[nH]1.O=C(O)C(F)(F)F
Second: O=C(NCCc1cccc(F)c1)c1ccc(N2CCN(c3ccncc3)CC2)cn1.O=C(O)C(F)(F)F
The Inhibition of the first is higher: 44% for the first, 4% for the second.

First: COc1cc(-c2ccccc2)ccc1C(=O)Nc1ccc2c(c1)N(C)CCC2
Second: Cc1ccc(NC(=O)c2cccc(C#N)c2)cc1-c1ccc(C(=O)Nc2ccncc2)cc1
The Inhibition of the first is lower: 15% for the first, 38% for the second.

First: CCOc1cc(C)ccc1C1CCN(CCCCNC(=O)c2nc(-c3ccc(C(F)(F)F)cc3)[nH]c2C)CC1.Cl
Second: O=C(/C=C/c1ccc(Cl)c(Cl)c1)NCCCCCN1CCC(C(=O)Nc2ccc(Cl)c(Cl)c2)CC1
The Inhibition of the first is lower: 30% for the first, 73% for the second.

Going from `FC(F)(F)c1ccc2[nH]c(-c3ccc(-c4cccc(CNCCc5ccncc5)c4)s3)nc2c1.O=C(O)C(F)(F)F` to `O=C(Nc1ccccc1)N(Cc1ccc(-c2ccc(CNC3CCCC3)cc2)cc1)C1CCN(Cc2ccccc2)CC1.O=C(O)C(F)(F)F`, the Inhibition rises from 20% to 34%.

`CCC(ON1C(N)=NC(N)=NC1(C)C)c1ccccc1` (stereo not drawn) showed an Inhibition of 61%.
